# For part of these data: Measured potencies and affinities stand elsewhere.
# What was measured:
# Set-up in all cases: scale not given: direction of the effect not stated beside the values
# [1] = biological target: Protein translocase subunit SecA (Escherichia coli (strain K12)) (UniProt P10408); assay: Assay to Identify E. coli SecA ATPase Inhibitors; format: functional; settings: 30 µM
# [2] = biological target: T1, Ubiquitin-activating enzyme e1, putative (Leishmania donovani (strain BPK282A1)) (UniProt E9BSI1); assay: Leishmania donovani Ubiquitin Activating Enzyme (LdE1); format: functional; settings: 30 µM
# T1 sequence (whole entry): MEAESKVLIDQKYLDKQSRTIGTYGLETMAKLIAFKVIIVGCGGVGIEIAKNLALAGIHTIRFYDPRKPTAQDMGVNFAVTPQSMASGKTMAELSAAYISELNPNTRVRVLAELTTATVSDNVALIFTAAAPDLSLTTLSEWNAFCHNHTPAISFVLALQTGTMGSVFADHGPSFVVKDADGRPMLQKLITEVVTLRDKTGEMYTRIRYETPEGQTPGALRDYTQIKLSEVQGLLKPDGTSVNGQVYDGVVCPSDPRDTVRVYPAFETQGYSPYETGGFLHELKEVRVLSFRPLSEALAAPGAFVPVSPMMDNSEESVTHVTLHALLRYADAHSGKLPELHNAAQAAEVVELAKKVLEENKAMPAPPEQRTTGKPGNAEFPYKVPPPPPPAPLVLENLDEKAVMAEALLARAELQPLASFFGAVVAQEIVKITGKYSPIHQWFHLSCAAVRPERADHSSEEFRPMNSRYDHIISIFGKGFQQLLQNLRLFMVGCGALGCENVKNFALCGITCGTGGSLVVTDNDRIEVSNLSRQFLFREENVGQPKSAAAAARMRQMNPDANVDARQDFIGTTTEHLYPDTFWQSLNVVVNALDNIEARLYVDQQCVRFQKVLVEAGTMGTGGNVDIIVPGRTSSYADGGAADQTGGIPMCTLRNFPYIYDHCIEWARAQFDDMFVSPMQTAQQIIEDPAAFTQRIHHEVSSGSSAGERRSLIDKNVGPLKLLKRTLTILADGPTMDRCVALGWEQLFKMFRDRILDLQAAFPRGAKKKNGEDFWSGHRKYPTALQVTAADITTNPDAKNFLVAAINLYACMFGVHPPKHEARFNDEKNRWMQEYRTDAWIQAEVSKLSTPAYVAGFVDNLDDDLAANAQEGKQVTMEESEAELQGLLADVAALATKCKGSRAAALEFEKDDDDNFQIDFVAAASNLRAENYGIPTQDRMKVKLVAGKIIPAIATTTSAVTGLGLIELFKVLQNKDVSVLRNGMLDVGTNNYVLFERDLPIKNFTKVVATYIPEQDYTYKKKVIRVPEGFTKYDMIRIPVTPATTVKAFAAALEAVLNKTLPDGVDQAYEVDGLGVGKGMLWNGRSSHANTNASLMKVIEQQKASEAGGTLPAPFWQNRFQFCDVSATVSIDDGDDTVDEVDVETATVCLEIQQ
# [3] = biological target: AMP-activated protein kinase, AMPK (Homo sapiens) (UniProt P54646+O43741+P54619+Q9UGJ0+Q9Y478+Q13131+Q9UGI9); assay: AMP-dependent Kinase enzyme assay. An in vitro enzyme assay that detects ADP turnover that is directly proportional to AMPK activity. This uses naive AMPK that is activated during the assay with MK-8722; format: functional; settings: 30 µM
# [4] = biological target: Sialic acid-binding Ig-like lectin 9 (Homo sapiens) (UniProt Q9Y336); assay: Hs-Siglec9 ALPHAscreen SOP 20170721; settings: 10 µM
# Chain of Sialic acid-binding Ig-like lectin 9 (Homo sapiens) (Q9Y336 whole entry): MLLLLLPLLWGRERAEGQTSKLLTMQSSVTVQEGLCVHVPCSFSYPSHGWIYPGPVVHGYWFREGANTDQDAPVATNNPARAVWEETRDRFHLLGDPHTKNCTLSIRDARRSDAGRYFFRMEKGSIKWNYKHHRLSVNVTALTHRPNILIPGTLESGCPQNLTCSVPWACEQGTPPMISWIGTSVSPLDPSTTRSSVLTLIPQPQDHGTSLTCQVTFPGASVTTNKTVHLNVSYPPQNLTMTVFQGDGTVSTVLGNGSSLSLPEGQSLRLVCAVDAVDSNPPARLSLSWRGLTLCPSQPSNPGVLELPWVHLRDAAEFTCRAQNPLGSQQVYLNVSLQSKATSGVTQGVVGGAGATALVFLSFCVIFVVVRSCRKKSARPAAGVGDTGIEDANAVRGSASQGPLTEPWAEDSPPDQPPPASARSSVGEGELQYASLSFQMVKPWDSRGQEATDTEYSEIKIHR
# Trypanosoma cruzi = assay: Trypanosoma cruzi phosphomannomutase and mannose-1-phosphate guanylyltransferase assay; format: functional; settings: 10 µM
# [5] = biological target: T2, Arginase-2, mitochondrial (Homo sapiens) (UniProt P78540); assay: in vitro enzyme assay to detect the production of urea directly proportional to the activity of Arginase II; format: functional; settings: 33.3 µM; also: in the data most compounds retested in dose-response had high values
# T2 sequence (whole entry): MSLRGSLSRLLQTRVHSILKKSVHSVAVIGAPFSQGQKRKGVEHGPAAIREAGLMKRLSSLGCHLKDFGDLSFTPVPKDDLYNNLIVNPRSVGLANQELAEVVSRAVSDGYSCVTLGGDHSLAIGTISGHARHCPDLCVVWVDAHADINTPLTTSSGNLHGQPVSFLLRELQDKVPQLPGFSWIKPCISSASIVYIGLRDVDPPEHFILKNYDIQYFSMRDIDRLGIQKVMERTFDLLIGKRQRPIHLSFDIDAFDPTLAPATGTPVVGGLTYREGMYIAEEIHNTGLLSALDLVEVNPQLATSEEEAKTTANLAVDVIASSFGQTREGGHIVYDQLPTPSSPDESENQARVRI
# [6] = biological target: T3, Proteasome subunit beta (Trypanosoma cruzi) (UniProt O96673); assay: Trypanosoma cruzi proteasome chymotrypsin-like activity (TcProtChymo) assay.; also: in the data most compounds retested in dose-response had high values; format: functional; settings: 9.37 µM
# T3 sequence (whole entry): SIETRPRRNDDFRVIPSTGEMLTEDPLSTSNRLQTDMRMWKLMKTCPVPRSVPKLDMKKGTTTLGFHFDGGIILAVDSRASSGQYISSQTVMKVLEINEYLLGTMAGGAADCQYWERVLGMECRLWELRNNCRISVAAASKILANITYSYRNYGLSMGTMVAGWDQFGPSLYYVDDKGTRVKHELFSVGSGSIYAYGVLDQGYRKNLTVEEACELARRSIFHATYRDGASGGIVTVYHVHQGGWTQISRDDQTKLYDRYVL
# Homo sapiens = species: Homo sapiens; assay: To identify inhibition of the IFN signalling (Jak-Stat) pathway via expression of an eGFP reporter gene under the control of an IFN-stimulated response element (ISRE) containing MxA promoter.; format: functional; settings: 30 µM
# [7] = biological target: T4, Tyrosyl-tRNA synthetase, putative (Trypanosoma cruzi (strain CL Brener)) (UniProt Q4DSP6); assay: Trypanosoma cruzi tyrosyl tRNA synthetase (TcYRS) _High Tyrosine SOP; format: functional; settings: 30 µM; also: in the data most compounds retested in dose-response had high values
# T4 sequence (whole entry): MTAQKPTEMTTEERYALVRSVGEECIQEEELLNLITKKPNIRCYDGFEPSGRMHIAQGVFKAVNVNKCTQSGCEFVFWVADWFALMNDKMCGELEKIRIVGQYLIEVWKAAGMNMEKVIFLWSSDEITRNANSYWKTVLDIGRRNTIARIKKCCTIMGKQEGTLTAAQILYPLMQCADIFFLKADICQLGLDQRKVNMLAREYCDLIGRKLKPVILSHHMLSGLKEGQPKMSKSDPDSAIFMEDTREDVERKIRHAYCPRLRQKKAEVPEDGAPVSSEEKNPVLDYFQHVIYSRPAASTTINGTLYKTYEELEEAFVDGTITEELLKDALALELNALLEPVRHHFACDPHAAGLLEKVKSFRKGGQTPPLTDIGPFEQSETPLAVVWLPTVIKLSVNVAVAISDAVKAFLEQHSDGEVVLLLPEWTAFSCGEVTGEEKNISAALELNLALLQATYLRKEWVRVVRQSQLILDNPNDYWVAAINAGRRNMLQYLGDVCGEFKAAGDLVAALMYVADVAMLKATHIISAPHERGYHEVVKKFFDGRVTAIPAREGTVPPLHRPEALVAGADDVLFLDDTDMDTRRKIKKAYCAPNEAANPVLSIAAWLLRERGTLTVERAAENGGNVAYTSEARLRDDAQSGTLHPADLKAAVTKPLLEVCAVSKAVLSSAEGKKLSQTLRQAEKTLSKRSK
# [8] = biological target: T4, Tyrosyl-tRNA synthetase, putative (Trypanosoma cruzi (strain CL Brener)); assay: Trypanosoma cruzi tyrosyl tRNA synthetase (TcYRS) SOP; format: functional; settings: 30 µM
# [9] = biological target: Chromo domain-containing protein 1 (Saccharomyces cerevisiae (strain ATCC 204508 / S288c) (Baker's yeast)) (UniProt P32657); assay: ScCHD-1 Enzyme Inhibition Assay; format: functional; settings: 30 µM; also: in the data most compounds retested in dose-response had high values
# Chain of Chromo domain-containing protein 1 (Saccharomyces cerevisiae (strain ATCC 204508 / S288c) (Baker's yeast)) (P32657 whole entry, the tested form may be a part): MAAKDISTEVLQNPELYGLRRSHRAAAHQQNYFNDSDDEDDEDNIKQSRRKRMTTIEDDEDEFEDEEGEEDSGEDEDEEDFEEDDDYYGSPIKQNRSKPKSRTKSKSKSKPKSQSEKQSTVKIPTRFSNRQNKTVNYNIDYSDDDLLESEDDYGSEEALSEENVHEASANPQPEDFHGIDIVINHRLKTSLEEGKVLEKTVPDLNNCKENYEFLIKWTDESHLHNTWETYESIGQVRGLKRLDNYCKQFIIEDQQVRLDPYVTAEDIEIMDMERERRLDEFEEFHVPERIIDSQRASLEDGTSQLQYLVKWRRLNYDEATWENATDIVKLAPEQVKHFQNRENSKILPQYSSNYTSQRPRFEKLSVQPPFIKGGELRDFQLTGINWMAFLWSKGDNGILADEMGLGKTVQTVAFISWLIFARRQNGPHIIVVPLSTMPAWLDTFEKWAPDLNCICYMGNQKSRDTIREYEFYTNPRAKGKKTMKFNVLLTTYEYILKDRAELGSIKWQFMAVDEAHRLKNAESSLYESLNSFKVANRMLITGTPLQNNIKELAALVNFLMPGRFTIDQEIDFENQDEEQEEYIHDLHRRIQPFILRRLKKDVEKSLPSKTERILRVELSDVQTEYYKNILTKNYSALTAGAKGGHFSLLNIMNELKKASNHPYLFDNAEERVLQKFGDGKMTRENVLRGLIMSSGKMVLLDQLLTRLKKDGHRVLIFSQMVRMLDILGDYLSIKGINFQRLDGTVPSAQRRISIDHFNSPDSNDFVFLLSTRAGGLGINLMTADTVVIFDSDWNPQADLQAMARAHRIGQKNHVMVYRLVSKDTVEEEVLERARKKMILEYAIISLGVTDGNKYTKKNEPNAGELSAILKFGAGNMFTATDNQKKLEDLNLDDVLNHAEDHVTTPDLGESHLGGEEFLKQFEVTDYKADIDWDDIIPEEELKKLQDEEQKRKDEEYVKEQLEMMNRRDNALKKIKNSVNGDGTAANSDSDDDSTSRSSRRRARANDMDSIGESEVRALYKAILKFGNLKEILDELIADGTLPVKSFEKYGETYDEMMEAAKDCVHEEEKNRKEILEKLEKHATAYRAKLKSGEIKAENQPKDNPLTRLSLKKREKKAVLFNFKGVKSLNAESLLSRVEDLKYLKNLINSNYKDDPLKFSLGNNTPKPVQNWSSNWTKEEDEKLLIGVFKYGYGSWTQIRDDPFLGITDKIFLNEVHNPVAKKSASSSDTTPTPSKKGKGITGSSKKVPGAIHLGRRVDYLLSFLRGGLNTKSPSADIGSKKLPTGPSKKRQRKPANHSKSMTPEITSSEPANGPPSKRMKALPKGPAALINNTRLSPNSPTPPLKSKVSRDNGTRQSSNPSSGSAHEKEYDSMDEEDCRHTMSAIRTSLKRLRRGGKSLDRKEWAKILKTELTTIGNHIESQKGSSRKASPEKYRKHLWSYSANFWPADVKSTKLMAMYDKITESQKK
# Chain of Protein translocase subunit SecA (Escherichia coli (strain K12)) (P10408 whole entry): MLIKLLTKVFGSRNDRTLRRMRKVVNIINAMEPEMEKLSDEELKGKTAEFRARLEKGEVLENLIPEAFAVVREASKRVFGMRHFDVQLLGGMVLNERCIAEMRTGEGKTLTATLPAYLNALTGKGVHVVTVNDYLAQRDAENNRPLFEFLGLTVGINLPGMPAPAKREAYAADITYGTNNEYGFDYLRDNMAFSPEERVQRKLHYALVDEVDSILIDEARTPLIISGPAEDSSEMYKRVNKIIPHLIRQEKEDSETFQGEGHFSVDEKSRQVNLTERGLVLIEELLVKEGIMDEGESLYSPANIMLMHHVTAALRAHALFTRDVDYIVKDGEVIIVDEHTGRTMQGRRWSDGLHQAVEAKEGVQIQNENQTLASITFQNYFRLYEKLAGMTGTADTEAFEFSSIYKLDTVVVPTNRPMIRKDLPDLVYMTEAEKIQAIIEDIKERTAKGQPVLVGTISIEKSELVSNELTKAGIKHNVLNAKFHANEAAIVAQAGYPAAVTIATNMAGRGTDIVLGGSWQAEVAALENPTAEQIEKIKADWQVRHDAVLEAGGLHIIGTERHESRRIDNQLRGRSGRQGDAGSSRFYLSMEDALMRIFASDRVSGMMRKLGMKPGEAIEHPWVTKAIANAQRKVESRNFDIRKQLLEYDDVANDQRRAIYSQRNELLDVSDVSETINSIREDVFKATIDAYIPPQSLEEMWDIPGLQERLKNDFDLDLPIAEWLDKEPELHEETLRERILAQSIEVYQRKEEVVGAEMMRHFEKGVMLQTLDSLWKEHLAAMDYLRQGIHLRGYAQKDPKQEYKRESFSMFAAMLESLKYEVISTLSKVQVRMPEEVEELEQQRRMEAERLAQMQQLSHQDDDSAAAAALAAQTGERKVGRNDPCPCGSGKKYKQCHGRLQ
SMILES,Percent Effect [1],Percent Effect [2],Percent Effect [3],Percent Effect [4],Percent Effect (Trypanosoma cruzi),Percent Effect [5],Percent Effect [6],Percent Effect (Homo sapiens),Percent Effect [7],Percent Effect [8],Percent Effect [9]
Cc1[nH]ccc1C(=O)Nc1cccc(CN2CCC(O)CC2)c1,0.333%,10.5%,-2.05%,-6.23%,-5.36%,-2.37%,16.2%,8.85%,1.06%,10.4%,-3.89%
Cc1nc(N2CCCC2)nc2c1CCN(Cc1ccco1)CC2,-1.94%,10.7%,8.01%,0.178%,0%,-45.3%,20.7%,-2.8%,3.12%,12.5%,-9.82%
Cc1ccc(-c2cc(N)c(=O)n(CC(=O)NCC3CC3)n2)s1,-3.74%,6.76%,19.9%,2.48%,-0.395%,-5.8%,9.2%,11.4%,1.07%,9.09%,-14.1%
Cc1ccc2c(ccn2CCC(=O)O)c1,-4.82%,0%,0.269%,-0.473%,1.07%,-0.744%,-2.83%,11.2%,1.07%,3.7%,0.48%
CC(C(=O)Nc1ccc(N2CCCC2)nc1)n1cncn1 (stereo unspecified),-5.02%,10.8%,-32.5%,18.1%,4.62%,-9.62%,14.2%,19.2%,7.39%,18.5%,-10.4%
CCc1csc(C2CCCN(C(=O)c3ccnc(N(C)C)c3)C2)n1 (stereo unspecified),-1.95%,13.2%,0.891%,-9.58%,4.58%,-3.55%,7.77%,41.7%,4.25%,13%,-4.33%
CC(C)Oc1ncnc2c1CCN(Cc1cccs1)CC2,3.01%,0%,24.6%,8.66%,-0.193%,-43.9%,3.76%,8.59%,6.25%,10%,-1.96%
CCOc1ccc(C#N)cc1NCC(=O)Nc1cc(F)ccc1F,-4.77%,-12.7%,-7.04%,-0.166%,4.63%,-29.7%,3.19%,-7.08%,7.39%,24.1%,18.3%
O=S(=O)(Nc1cnn(C2CCOCC2)c1)c1c(F)cccc1F,1.19%,-2.6%,-13.6%,5.79%,-2.66%,-1.94%,10.4%,5.2%,2.12%,1.28%,-4.35%
Cc1nc(C)n(C2CCCN(C(=O)c3csnn3)C2)n1 (stereo unspecified),-2.6%,21.6%,-13%,-1.58%,-2.92%,-7.21%,16.2%,15.5%,4.43%,18.5%,-4.56%
CC[C@@]1(O)CCN(C(=O)c2ccc(SC)cc2)C[C@H]1O,-4.3%,4.17%,0.43%,1.71%,6.9%,-0.442%,10.9%,3.45%,4.21%,5.13%,-3.41%
O=C(CCc1ccc(Br)cc1F)NS(=O)(=O)c1ccc2c(c1)OCCO2,-4.85%,-6.33%,13.3%,0.4%,-2.15%,1.07%,4.97%,18.6%,-18.8%,-17.7%,-2.67%
O=C(CCCc1nc2ccccc2[nH]1)N1CCCC(n2cccn2)C1 (stereo unspecified),-4.65%,10.5%,-3.13%,5.64%,8.27%,-5.36%,7.18%,-2.05%,5.39%,17.1%,-12%
Cc1ncsc1-c1nnc(C2CCN(Cc3ccc(F)cc3)CC2)o1,-0.551%,-4.05%,20%,-0.16%,1.19%,-0.696%,1.25%,-6.87%,0%,-6.49%,-19.5%
CCN(CCNC(=O)c1ccccc1Br)C1CC1,-1.99%,-6.33%,-0.476%,-1.28%,-0.923%,7.53%,10.3%,5.43%,1.04%,-10.1%,-18%
CC(C)c1nn(C)c(Cl)c1CNCc1ccc2c(c1)OCCO2,-4.72%,10.5%,2.72%,8.57%,3.27%,-5.04%,2.28%,-34.1%,5.42%,16.1%,0.827%
Cc1ccc(C(=O)N2CCN(Cc3nc(C(C)C)no3)CC2)c(=O)[nH]1,-7.78%,2.7%,-5.78%,5.72%,-4.36%,-2.77%,-4.49%,13.8%,1.98%,1.22%,7.95%
COc1ncccc1CN1CCn2c(Cn3cncn3)cnc2C1,-1.73%,18.7%,0.535%,-13.2%,-2.76%,2.1%,8.19%,-1.48%,0%,6.41%,-3.83%
CC(=O)N1CCCC(Cc2cncc(Br)c2)CC1 (stereo unspecified),-8.44%,12.2%,-0.231%,1.66%,2.77%,-2.09%,16.4%,24.7%,5.38%,6.49%,-26.1%
CC(=O)N1CC[C@H]2OCC[C@@H](C(=O)N3CCCCO3)[C@@H]2C1,-2.31%,12%,-3.03%,10.7%,-1.97%,-8.63%,15%,-4.45%,4.23%,12.8%,-7.82%
COc1cccc(CN(C)C(=O)CN2CC(n3nc(C)cc3C)C2)c1,-0.578%,-73.7%,0.521%,-5.84%,1.27%,1.18%,24.3%,23.1%,26.6%,39%,-4.54%

# From ChEMBL document CHEMBL3988442, “University of Dundee, Small-Polar-MMV Screening Library” (2021)
